The source of these data is PMC7862700, “An all-to-all approach to the identification of sequence-specific readers for epigenetic DNA modifications on cytosine”.

Holding throughout (assay): DAPPL (digital affinity profiling via proximity ligation, sequencing); 10 mM Tris-HCl pH 7.5, 50 mM NaCl, 1 mM DTT, 4% glycerol, room temperature, 30 min; GST-TFs on glutathione beads, 16-mer random dsDNA library, 0.1% formaldehyde crosslink after washing; high values mean tight binding
One experiment has as its target T1, FEV (Homo sapiens, UniProt Q99581 1-238).
T1 sequence: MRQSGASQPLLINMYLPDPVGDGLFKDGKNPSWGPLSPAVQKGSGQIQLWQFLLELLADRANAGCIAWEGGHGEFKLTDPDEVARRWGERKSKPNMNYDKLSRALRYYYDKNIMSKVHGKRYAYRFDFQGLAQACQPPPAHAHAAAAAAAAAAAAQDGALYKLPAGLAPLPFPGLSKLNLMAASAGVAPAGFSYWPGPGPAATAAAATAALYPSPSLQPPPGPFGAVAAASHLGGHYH
The settings on record: protein: recombinant; tags: N-terminal GST; dsDNA, one strand shown. The method, boiled down:
(§1)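 In yeast, human transcription factors were expressed with a GST fusion, then pulled down on glutathione beads and given DNA barcodes. Pooled with a tag-only sample, they were exposed to 200 nmole of a 16-mer random double-stranded DNA library (Tris/NaCl/DTT/glycerol buffer, room temperature, 30 min), washed, crosslinked with 0.1% formaldehyde, proximity-ligated using BsaI/T4 ligase for 1 h at 37 °C, PCR-amplified and read on an Illumina NextSeq500. Each hexamer's frequency of reads for a factor, divided by the matching frequency for the tag-only sample, gives the binding signal.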

The target of another experiment is ETV5 (Homo sapiens, UniProt P41161 1-510). The note with it: protein: recombinant; tags: N-terminal GST; dsDNA, one strand shown. The method, boiled down:
as §1

Another experiment has as its target HSF1 (Homo sapiens, UniProt Q00613 1-529). The note with it: protein: recombinant; tags: N-terminal GST; chain copies: 3; dsDNA, one strand shown. The method, boiled down:
as §1

A further experiment addresses T2, SPIC (Homo sapiens, UniProt Q8N5J4 1-248).
T2 sequence: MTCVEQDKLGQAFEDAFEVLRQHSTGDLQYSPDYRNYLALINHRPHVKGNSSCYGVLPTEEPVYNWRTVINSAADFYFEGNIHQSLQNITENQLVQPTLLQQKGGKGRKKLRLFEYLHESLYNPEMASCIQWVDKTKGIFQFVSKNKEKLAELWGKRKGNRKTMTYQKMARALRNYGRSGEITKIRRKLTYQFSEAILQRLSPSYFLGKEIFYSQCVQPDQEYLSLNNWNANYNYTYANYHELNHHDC
The settings on record: protein: recombinant; tags: N-terminal GST; dsDNA, one strand shown. The procedure, abridged: as §1

Another experiment concerns the target ELF4 (Homo sapiens, UniProt Q99607 1-663). The note with it: protein: recombinant; tags: N-terminal GST; dsDNA, one strand shown. The procedure, abridged:
as §1

In another experiment the target is T3, ELK4 (Homo sapiens, UniProt P28324-2 1-405).
T3 sequence: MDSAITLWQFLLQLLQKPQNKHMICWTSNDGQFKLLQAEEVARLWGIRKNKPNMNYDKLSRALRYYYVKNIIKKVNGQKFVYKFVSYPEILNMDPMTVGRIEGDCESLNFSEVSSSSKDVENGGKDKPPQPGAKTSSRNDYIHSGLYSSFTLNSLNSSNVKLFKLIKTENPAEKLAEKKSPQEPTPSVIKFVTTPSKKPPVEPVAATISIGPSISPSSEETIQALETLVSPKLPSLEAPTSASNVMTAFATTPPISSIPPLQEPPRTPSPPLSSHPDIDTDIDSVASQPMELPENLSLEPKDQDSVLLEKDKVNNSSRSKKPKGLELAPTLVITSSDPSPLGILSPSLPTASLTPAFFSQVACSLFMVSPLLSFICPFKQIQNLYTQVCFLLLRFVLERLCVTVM
The settings on record: protein: recombinant; tags: N-terminal GST; dsDNA, one strand shown. The method, boiled down: as §1

The target in the next experiment is T4, ETV2 (Homo sapiens, UniProt O00321 1-342).
T4 sequence: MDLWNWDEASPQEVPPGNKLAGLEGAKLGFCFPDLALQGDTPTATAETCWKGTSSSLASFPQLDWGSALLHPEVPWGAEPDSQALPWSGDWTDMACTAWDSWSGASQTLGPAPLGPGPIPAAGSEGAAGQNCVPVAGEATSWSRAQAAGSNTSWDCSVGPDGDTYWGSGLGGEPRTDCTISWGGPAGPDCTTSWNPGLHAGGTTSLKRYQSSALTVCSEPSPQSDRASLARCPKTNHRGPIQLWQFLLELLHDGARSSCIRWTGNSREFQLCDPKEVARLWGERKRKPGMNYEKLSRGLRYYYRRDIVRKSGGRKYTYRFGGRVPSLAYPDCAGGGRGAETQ
The note with it: protein: recombinant; tags: N-terminal GST; dsDNA, one strand shown. The method, boiled down:
as §1

In a further experiment the target is T5, ELF3 (Homo sapiens, UniProt P78545 1-371).
T5 sequence: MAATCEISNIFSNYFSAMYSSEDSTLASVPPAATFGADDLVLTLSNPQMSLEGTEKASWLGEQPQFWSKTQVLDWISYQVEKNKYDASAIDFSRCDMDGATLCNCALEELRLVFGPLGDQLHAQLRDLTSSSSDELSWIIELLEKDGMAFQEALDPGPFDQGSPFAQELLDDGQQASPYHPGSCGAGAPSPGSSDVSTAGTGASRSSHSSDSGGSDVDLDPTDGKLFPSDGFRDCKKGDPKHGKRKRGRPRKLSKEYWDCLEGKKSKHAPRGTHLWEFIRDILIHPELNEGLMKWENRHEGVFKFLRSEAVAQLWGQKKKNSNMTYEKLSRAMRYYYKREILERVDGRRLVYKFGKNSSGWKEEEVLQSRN
The settings on record: protein: recombinant; tags: N-terminal GST; dsDNA, one strand shown. The procedure, abridged: as §1

In the next experiment the target is CRX (Homo sapiens, UniProt O43186 1-299). The note with it: protein: recombinant; tags: N-terminal GST; dsDNA, one strand shown. The method, boiled down: as §1
Sequence of CRX (O43186 whole entry): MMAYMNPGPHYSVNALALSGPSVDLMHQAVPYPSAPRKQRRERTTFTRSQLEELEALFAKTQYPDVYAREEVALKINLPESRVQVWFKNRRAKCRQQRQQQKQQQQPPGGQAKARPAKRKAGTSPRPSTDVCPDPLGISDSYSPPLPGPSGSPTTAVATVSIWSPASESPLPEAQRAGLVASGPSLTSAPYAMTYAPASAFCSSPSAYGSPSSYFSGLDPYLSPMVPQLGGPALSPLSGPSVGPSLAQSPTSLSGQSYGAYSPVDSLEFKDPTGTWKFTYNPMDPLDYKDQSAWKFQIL
The target of another experiment is ETV1 (Homo sapiens, UniProt P50549 1-477). The note with it: protein: recombinant; tags: N-terminal GST; dsDNA, one strand shown. The method, boiled down:
as §1

Sequence of ELF4 (Q99607 whole entry): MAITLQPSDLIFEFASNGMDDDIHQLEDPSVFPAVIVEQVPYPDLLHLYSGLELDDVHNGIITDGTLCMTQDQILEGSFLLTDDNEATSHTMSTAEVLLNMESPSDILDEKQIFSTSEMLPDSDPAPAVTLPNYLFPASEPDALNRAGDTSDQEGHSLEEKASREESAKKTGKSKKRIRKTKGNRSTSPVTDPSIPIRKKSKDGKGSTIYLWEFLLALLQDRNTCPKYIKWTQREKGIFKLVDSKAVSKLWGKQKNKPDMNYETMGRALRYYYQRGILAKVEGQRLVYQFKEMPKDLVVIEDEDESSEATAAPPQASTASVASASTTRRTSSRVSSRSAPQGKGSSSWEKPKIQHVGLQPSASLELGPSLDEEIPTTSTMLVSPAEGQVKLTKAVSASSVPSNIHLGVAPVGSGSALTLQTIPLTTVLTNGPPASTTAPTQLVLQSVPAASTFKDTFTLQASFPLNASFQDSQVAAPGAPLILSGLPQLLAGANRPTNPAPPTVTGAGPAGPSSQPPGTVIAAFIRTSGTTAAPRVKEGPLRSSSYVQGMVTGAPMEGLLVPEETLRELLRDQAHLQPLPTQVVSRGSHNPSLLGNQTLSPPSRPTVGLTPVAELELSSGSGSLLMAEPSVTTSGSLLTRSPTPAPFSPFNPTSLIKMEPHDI
Sequence of ETV5 (P41161 whole entry): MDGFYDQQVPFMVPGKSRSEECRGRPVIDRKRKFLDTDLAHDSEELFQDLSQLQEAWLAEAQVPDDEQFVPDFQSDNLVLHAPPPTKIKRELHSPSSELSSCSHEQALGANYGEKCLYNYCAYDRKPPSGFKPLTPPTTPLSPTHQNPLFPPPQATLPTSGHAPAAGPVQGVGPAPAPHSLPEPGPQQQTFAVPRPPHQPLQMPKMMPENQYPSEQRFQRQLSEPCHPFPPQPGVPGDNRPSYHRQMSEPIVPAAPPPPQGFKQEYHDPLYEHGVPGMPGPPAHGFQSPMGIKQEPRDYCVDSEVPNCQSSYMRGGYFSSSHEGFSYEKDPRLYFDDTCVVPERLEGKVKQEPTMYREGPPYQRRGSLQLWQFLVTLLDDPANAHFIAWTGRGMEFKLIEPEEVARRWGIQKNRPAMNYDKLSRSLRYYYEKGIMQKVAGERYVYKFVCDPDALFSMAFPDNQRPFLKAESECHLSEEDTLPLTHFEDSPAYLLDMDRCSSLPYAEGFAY
Sequence of HSF1 (Q00613 whole entry): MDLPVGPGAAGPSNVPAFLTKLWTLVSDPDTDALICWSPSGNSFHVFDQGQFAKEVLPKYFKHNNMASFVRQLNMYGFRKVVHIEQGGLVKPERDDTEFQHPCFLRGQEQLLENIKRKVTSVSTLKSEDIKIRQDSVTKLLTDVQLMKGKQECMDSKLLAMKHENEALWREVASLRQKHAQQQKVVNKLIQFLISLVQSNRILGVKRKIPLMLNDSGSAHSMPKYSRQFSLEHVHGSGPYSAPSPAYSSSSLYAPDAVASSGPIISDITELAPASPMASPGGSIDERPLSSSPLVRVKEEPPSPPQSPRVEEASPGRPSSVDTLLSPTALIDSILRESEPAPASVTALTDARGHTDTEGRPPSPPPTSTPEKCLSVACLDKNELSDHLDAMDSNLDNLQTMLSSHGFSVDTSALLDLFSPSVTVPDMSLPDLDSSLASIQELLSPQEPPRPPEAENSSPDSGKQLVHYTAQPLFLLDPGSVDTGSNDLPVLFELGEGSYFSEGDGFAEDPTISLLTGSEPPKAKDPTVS
Sequence of ETV1 (P50549 whole entry): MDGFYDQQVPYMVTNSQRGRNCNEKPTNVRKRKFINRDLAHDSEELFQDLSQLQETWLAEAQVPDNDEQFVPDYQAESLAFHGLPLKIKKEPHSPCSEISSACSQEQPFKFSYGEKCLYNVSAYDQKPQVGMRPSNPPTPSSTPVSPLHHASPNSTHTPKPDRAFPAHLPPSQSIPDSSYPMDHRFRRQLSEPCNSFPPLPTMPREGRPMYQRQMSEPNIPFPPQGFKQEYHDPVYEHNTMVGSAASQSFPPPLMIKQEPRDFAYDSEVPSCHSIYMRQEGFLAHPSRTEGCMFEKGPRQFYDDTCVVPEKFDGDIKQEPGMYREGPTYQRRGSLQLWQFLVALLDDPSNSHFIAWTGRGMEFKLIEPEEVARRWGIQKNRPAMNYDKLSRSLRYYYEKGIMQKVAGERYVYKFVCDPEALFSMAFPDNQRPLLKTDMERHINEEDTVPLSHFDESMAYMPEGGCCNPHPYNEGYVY

In the case of CATCTC, the binding signal is 1.2 fold enrichment (6-mer frequency, TF over GST control) in the experiment with FEV; 1.29 fold enrichment (6-mer frequency, TF over GST control) with ETV5; 1.26 fold enrichment (6-mer frequency, TF over GST control) with HSF1; 1.46 fold enrichment (6-mer frequency, TF over GST control) with SPIC; 1.26 fold enrichment (6-mer frequency, TF over GST control) in the experiment with ELF4; 1.42 fold enrichment (6-mer frequency, TF over GST control) with ELK4. The binding signal with ETV2 is 1.4 fold enrichment (6-mer frequency, TF over GST control); with ELF3 it was 1.23 fold enrichment (6-mer frequency, TF over GST control); with CRX, 1.16 fold enrichment (6-mer frequency, TF over GST control); with ETV1 it was 1.26 fold enrichment (6-mer frequency, TF over GST control).
Take TCTAAT: the binding signal in the experiment with FEV was 1.16 fold enrichment (6-mer frequency, TF over GST control); in the experiment with ETV5, 1.17 fold enrichment (6-mer frequency, TF over GST control); with HSF1, 1.73 fold enrichment (6-mer frequency, TF over GST control); with SPIC, 1.26 fold enrichment (6-mer frequency, TF over GST control); with ELF4, 1.21 fold enrichment (6-mer frequency, TF over GST control); with ELK4, 1.18 fold enrichment (6-mer frequency, TF over GST control). In addition, the binding signal was 1.22 fold enrichment (6-mer frequency, TF over GST control) with ETV2; 1.16 fold enrichment (6-mer frequency, TF over GST control) with ELF3; 2.37 fold enrichment (6-mer frequency, TF over GST control) with CRX; 1.26 fold enrichment (6-mer frequency, TF over GST control) with ETV1.
As to TTAAGC, the binding signal was 1.18 fold enrichment (6-mer frequency, TF over GST control) with FEV; 1.12 fold enrichment (6-mer frequency, TF over GST control) in the experiment with ETV5; 2.25 fold enrichment (6-mer frequency, TF over GST control) in the experiment with HSF1; 1.19 fold enrichment (6-mer frequency, TF over GST control) with SPIC; 1.22 fold enrichment (6-mer frequency, TF over GST control) in the experiment with ELF4; 1.15 fold enrichment (6-mer frequency, TF over GST control) with ELK4. In addition, the binding signal is 1.03 fold enrichment (6-mer frequency, TF over GST control) with ETV2; 1.1 fold enrichment (6-mer frequency, TF over GST control) with ELF3; 3.77 fold enrichment (6-mer frequency, TF over GST control) in the experiment with CRX; 1.11 fold enrichment (6-mer frequency, TF over GST control) with ETV1.
For CTCACG, the binding signal in the experiment with FEV is 1.32 fold enrichment (6-mer frequency, TF over GST control); in the experiment with ETV5, 1.4 fold enrichment (6-mer frequency, TF over GST control); in the experiment with HSF1 it was 1.14 fold enrichment (6-mer frequency, TF over GST control); with SPIC it was 1.31 fold enrichment (6-mer frequency, TF over GST control); with ELF4 it was 1.33 fold enrichment (6-mer frequency, TF over GST control); in the experiment with ELK4 it was 1.35 fold enrichment (6-mer frequency, TF over GST control). Also, the binding signal with ETV2 is 1.35 fold enrichment (6-mer frequency, TF over GST control); with ELF3, 1.26 fold enrichment (6-mer frequency, TF over GST control); with CRX, 1.08 fold enrichment (6-mer frequency, TF over GST control); with ETV1, 1.22 fold enrichment (6-mer frequency, TF over GST control).
As to TTCTGC, the binding signal is 1.39 fold enrichment (6-mer frequency, TF over GST control) with FEV; 1.46 fold enrichment (6-mer frequency, TF over GST control) with ETV5; 1.57 fold enrichment (6-mer frequency, TF over GST control) with HSF1; 1.37 fold enrichment (6-mer frequency, TF over GST control) in the experiment with SPIC; 1.52 fold enrichment (6-mer frequency, TF over GST control) with ELF4; 1.65 fold enrichment (6-mer frequency, TF over GST control) with ELK4. Besides, the binding signal with ETV2 is 1.26 fold enrichment (6-mer frequency, TF over GST control); with ELF3 it was 1.54 fold enrichment (6-mer frequency, TF over GST control); with CRX, 1.36 fold enrichment (6-mer frequency, TF over GST control); with ETV1, 1.45 fold enrichment (6-mer frequency, TF over GST control).
For the sequence TATCCT, the binding signal was 1.94 fold enrichment (6-mer frequency, TF over GST control) with FEV; 1.95 fold enrichment (6-mer frequency, TF over GST control) with ETV5; 1.72 fold enrichment (6-mer frequency, TF over GST control) with HSF1; 1.87 fold enrichment (6-mer frequency, TF over GST control) in the experiment with SPIC; 1.65 fold enrichment (6-mer frequency, TF over GST control) with ELF4; 1.83 fold enrichment (6-mer frequency, TF over GST control) with ELK4. Also, the binding signal is 1.93 fold enrichment (6-mer frequency, TF over GST control) with ETV2; 1.59 fold enrichment (6-mer frequency, TF over GST control) with ELF3; 2.28 fold enrichment (6-mer frequency, TF over GST control) in the experiment with CRX; 1.72 fold enrichment (6-mer frequency, TF over GST control) with ETV1.
As to AATAAT, the binding signal with FEV is 1.28 fold enrichment (6-mer frequency, TF over GST control); with ETV5, 1.35 fold enrichment (6-mer frequency, TF over GST control); with HSF1 it was 1.93 fold enrichment (6-mer frequency, TF over GST control); with SPIC it was 1.31 fold enrichment (6-mer frequency, TF over GST control); in the experiment with ELF4, 1.24 fold enrichment (6-mer frequency, TF over GST control); with ELK4, 1.22 fold enrichment (6-mer frequency, TF over GST control). In addition, the binding signal with ETV2 was 1.34 fold enrichment (6-mer frequency, TF over GST control); with ELF3, 1.42 fold enrichment (6-mer frequency, TF over GST control); with CRX, 2.41 fold enrichment (6-mer frequency, TF over GST control); with ETV1, 1.24 fold enrichment (6-mer frequency, TF over GST control).
With CTTCGT, the binding signal in the experiment with FEV is 1.33 fold enrichment (6-mer frequency, TF over GST control); with ETV5, 1.33 fold enrichment (6-mer frequency, TF over GST control); with HSF1, 1.31 fold enrichment (6-mer frequency, TF over GST control); with SPIC, 1.4 fold enrichment (6-mer frequency, TF over GST control); with ELF4 it was 1.29 fold enrichment (6-mer frequency, TF over GST control); in the experiment with ELK4, 1.39 fold enrichment (6-mer frequency, TF over GST control). Besides, the binding signal with ETV2 was 1.41 fold enrichment (6-mer frequency, TF over GST control); in the experiment with ELF3, 1.41 fold enrichment (6-mer frequency, TF over GST control); in the experiment with CRX, 1.22 fold enrichment (6-mer frequency, TF over GST control); with ETV1 it was 1.32 fold enrichment (6-mer frequency, TF over GST control).
